The structures appear in SMILES notation. About 4,300 (8.3%) of roughly 52,000 compounds were called active. This excerpt belongs to a sample that is enriched for actives. A number with no mark means an inactive call. Rule as the data show it: active = survival mostly below about 52% (no sharp cut-off); inactive = mostly above about 56%.

The assay has as its system DeltatarO mutant. The assay is described as follows: S. aureus survival, RN4220 and DeltatarO strains – OD600, teichoic acid synthesis inhibitors, primary screen (AID 463173). Particulars: S. aureus RN4220 wild type/DeltatarO growth, OD600, 18 h, stronger effect = lower value, screened at 18.75 µg/mL (by protocol).
Regarding `COc1ccc2c(c1)Cc1sc(NC(=O)c3cccc(F)c3)nc1-2`, the survival was 67%. In the case of `COc1ccc(-c2ccc(CCC(=O)O)n2-c2ccccc2O)cc1`, the survival is 124%. As for `O=C(Nc1cccc(-c2nc3ccccc3o2)c1)c1cc([N+](=O)[O-])ccc1N1CCOCC1`, the survival is 42% (active).

Turning to `CN1C(=O)CC(=O)N(C)c2cc(S(=O)(=O)N(C)Cc3ccccc3)ccc21`, the survival is 3% (active). The same measure for `COc1cccc(CNC(=O)c2oc3c(c2C)-c2nn(Cc4cccc(Cl)c4)cc2CC3)c1`: 76%; for `COc1ccc(N2CCN(Cc3cc(=O)oc4ccc(OC)cc34)CC2)cc1`: 86%; for `Cc1ccccc1NC(=O)CSC1=Nc2ccccc2C2=NC(Cc3ccccc3)C(=O)N12` (stereo unspecified): 84%.

As for `COc1ccc(/C=C/c2nc(C#N)c(NCCc3ccc(OC)c(OC)c3)o2)cc1OC`, the survival was 95%. `COc1ccc(C2CC(=O)c3cnc4c(-c5ccccc5)c(C)nn4c3C2)cc1OC` (stereo unspecified): the survival is 54%. Next, `Cc1ccc(-c2nc3ncccn3c2Nc2ccc3c(c2)OCCO3)cc1`: 79%; `Cc1c(C(=O)NCc2cccc(F)c2)oc2c1-c1[nH]ncc1CC2`: 71%; `Cc1ccc(C(=O)c2cn(CC(=O)Nc3ccc(C)cc3Cl)c3nc(C)ccc3c2=O)cc1`: 99%. With `CCn1cc(C2N3CC4(CC)CN2CC(CC)(C3)C4=O)c2ccccc21` (stereo unspecified), the survival is 73%. Next, `Cc1cc(C)cc(Nc2cc(-c3ccccc3)nc(C)n2)c1`: 8% (active); `CCOc1ccc(CCNC(=O)CCCn2c(=O)c3cccn3c3ccccc32)cc1`: 72%. Consider `Clc1cccc(-c2ccc(CNCCSc3nnnn3-c3ccccc3)o2)c1`, for which the survival is 30% (active). For `Cc1ccc(CNC(=O)C2CCN(c3nc4ccc(C)cc4[nH]3)CC2)cc1`, the survival was 126%. As for `Cc1ccc(C(=O)c2cn(CC(=O)NCc3ccccc3)c3nc(C)ccc3c2=O)cc1`, the survival was 95%. The same measure for `CC1CN(C(=O)CCC(=O)NCc2cccs2)c2cc(Cl)ccc2O1` (stereo unspecified): 84%; for `Fc1ccc(NCc2ccccc2-c2nnc(-c3ccccc3Cl)o2)cc1Cl`: 77%; for `Cc1cc(S(=O)(=O)n2ccnc2C(C)C)cc([N+](=O)[O-])c1C`: 57%. For the compound `CCOC(=O)c1c(C)oc2nc(C)nc(NCC3CCN(Cc4cccc(Cl)c4)CC3)c12`, the survival is 62%. Regarding `O=C(Cn1cc(SCc2c(F)cccc2Cl)c2ccccc21)N1CCCC1`, the survival is 74%.

Consider `Cn1cc(S(=O)(=O)N2CCCC2)cc1C(=O)Nc1ccc(F)cc1F`, for which the survival is 77%.

`Cc1oc(-c2cccc(Cl)c2)nc1CN1CCCC(C(=O)NCCc2ccc(Cl)cc2)C1` (stereo unspecified): the survival is -6% (active).

As to `CCN(CC)S(=O)(=O)c1ccc(-c2nnc(SCC(=O)N3CCCC3)n2CC)cc1`, the survival is 103%. Take `COc1ccc(C)cc1NS(=O)(=O)c1ccc2oc(=O)c3ncn(C)c3c2c1`: the survival is 77%. The same measure for `CCOC(=O)c1ccc(N2C(=O)c3n[nH]c(-c4cccs4)c3C2c2cccc(O)c2)cc1` (stereo unspecified): -5% (active).

With `CCOC(=O)C1CCCN(S(=O)(=O)c2ccc(Cl)cc2)C1` (stereo unspecified), the survival was 95%.

For the compound `CCN=C1Sc2nc3ccc(OCC)cc3cc2CN1CCOC`, the survival is 104%. On to `CNC(=O)COc1ccc(NC(=O)c2ccc(-c3nn(C)c(=O)c4ccccc34)cc2)cc1`, for which the survival is 75%. The same measure for `Cc1nn(-c2ccccc2)c(-n2cccc2)c1C(=O)NCc1ccccc1Cl`: 2% (active); for `Cc1ccc(O)c(-c2n[nH]c3c2C(c2ccc(F)cc2)N(Cc2ccco2)C3=O)c1` (stereo unspecified): 2% (active); for `Cc1ccc(NC(=O)CSc2nc3c(sc4ccccc43)c(=O)n2CCCC(=O)NC2CCCC2)cc1C`: 87%. On to `Cc1cccc(N2CCN(S(=O)(=O)c3ccc(F)c(C(=O)Nc4cccc(Cl)c4C)c3)CC2C)c1` (stereo unspecified), for which the survival is 85%. Next, `Cc1cc(OC(C)C(=O)N2CCN(CCc3ccccn3)CC2)ccc1Cl` (stereo unspecified): 68%. `O=C(NCc1ccco1)C1CCN(C(=O)N2CCOc3ccccc32)CC1`: the survival was 80%. For the compound `Cn1c(=O)n(C)c2cc(CNCc3ccccc3)ccc21`, the survival was 88%. The same measure for `Cc1cn2c(=O)cc(COC(=O)c3cccc(NC(=O)C(C)Oc4ccccc4)c3)nc2s1` (stereo unspecified): 95%; for `Cc1ccc(OCCCn2c(-c3ccc(Cl)cc3)nc3ccccc3c2=O)cc1C`: 58%. As for `CCOC(=O)c1c(C)[nH]c(C)c1S(=O)(=O)NCC(=O)N1CCN(c2ccccc2OC)CC1`, the survival was 102%.

Turning to `Cc1ccc(NC(=O)CSc2nc(=O)n(Cc3cccnc3)c3c2CCC3)cc1F`, the survival was 67%.

For `CCOc1ccc(Nc2ncnc3onc(-c4ccc(Cl)cc4)c23)cc1`, the survival was 38% (active). For `O=c1cc(-c2ccccc2)nc(SCc2nc(-c3ccc(C(F)(F)F)cc3)no2)[nH]1`, the survival is 188%. On to `CN(C)CCN(Cc1ccccc1)S(=O)(=O)c1ccc2[nH]c(=O)ccc2c1`, for which the survival was 95%. As to `COc1ccc(CNC(=O)C2CCN(S(=O)(=O)c3cccc(-c4noc(C)n4)c3)CC2)cc1`, the survival is 92%.

On to `CCCCN(Cc1ccccc1)C(=O)CN(C)S(=O)(=O)c1ccc2c(c1)c(=O)n(C)c(=O)n2C`, for which the survival is 128%.

With `Cc1c(C(=O)NCc2ccc(Cl)cc2)sc2nc3n(c(=O)c12)CCCC3`, the survival was 95%. Next, `Cc1cccc(-c2noc(CNC(=O)c3ccc(C)cc3C)n2)c1`: 37% (active); `COc1ccc2c(c1)Cc1sc(NC(=O)c3ccc(Cl)cc3)nc1-2`: 80%.

With `CC1CCCN(c2csc3ccccc3c2=O)C1` (stereo unspecified), the survival was 69%.

Regarding `COc1ccc(CC(=O)NCC(c2ccc(Cl)cc2)N2CCOCC2)cc1` (stereo unspecified), the survival is 71%. In the case of `CCC1CN(C(=O)NCc2ccccc2)c2cc(Cl)ccc2O1` (stereo unspecified), the survival is 46% (active). Next, `CCSc1nc2sc3c(c2c(=O)n1-c1ccc(C)cc1)CCCC3`: 0% (active).

`Cc1c(NC(=O)c2cc(-c3ccc(F)cc3)on2)c(=O)n(-c2ccccc2)n1C`: the survival was 72%. Next, `CCN1CCN(C(C)C(=O)NCc2ccc(OC)cc2)CC1` (stereo unspecified): 85%.

(Values after PubChem BioAssay AID463173 (ICCB-Longwood Screening Facility, Harvard Medical School, 2010).)
